Test system: Escherichia coli
Assay: Antibacterial activity against Escherichia coli ATCC 25922 (CO-ADD:GN_001); MIC in CAMBH media using NBS plates, by Resazurin F(560/590)
Assay type: functional
Details: Concentration 20 uM, ASSAY_TEST Inhibition of Bacterial Growth, detection method Resazurin, Fluorescence (ex560/em590), MEDIA CAMHB, plate type 384well, CORNING #3640, time 18 hr

Row | Structure (SMILES) | Inhibition
1 | O=C(O)c1ccccc1-c1ccccc1C(=O)Nc1ccc2c(c1)nc(O)c1ccccc12 | 10.96%
2 | COc1cccc(NC(S)=Nc2ccc(O)cc2)c1 | 8.79%
3 | Cc1cnc2c(N)cc(C)c(C)c2c1 | 9.48%
4 | CC(C)c1ccc(-c2nc3ccccc3s2)cc1 | 4.01%
5 | Cn1ncc2c(Nc3cccc(Cl)c3)nc(Nc3cccc(Cl)c3)nc21 | 4.26%
6 | COc1ccc(C(=S)N2CCN(c3cccc(Cl)c3)CC2)cc1 | 3.07%
7 | CC(C)(C)n1nc(C2CC2)cc1NC(=O)Nc1ccccc1 | 8.62%
8 | c1ccc(-c2nc[nH]c2-c2ccccc2)cc1 | 11.94%
9 | O=C(Nc1ccc(Cl)c(Cl)c1)Nc1ccccc1O | -13.39%
10 | Cc1ccc(/N=N\c2c(O)ccc3[nH]nnc23)cc1 | 4.02%
11 | CCOC(=O)Nc1csnn1 | 13.49%
12 | O=C(O)c1cc(O)ccc1/N=N/c1ccccc1 | 1.52%
13 | COc1cc2c(c(OC)c1O)C(=O)CO2 | -0.75%
14 | Cc1nc2ccccc2nc1NS(=O)(=O)c1ccc(N)cc1 | -4.56%
15 | CNC1(C(N)=O)CCNCC1 | 16.83%
16 | Cc1cccc(C(O)C(O)c2cccc(C)n2)n1 (stereo not given) | 8.35%
17 | COc1cc(/C=N/N=c2\[nH]c3c(=O)n(C)c(=O)n(C)c3[nH]2)ccc1O | 14.34%
18 | COc1ccc(/N=N/c2ccc(N)nc2N)cc1 | 5.08%
19 | CCC(CO)Nc1nc2ccc(Cl)cc2c2ccccc12 (stereo not given) | 4.69%
20 | CSc1ccc(NC(=O)Nc2cc(C)ccn2)cc1 | 9.5%
